# Screening data (PubChem)
# Sampled rows, rich in hits. Any-hit rate of the full collection: about 1.5%.
# MEX-5 binding: MEX-5 zinc finger RNA-binding disruptors – biochemical, C. elegans, fluorescence polarization, MLPCN library, primary screen; Zinc finger protein mex-5 (Caenorhabditis elegans), Q9XUB2; MEX-5/FITC-TCR2 RNA binding; hits give low values; activity score (negative = inhibition of binding), % at 10 µM; hit rate 0.38% among 300,000; AID 1832, 2009;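 active = inhibition past about -25% in most replicates, and total fluorescence under double the plate's negative control median, limit read from the data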;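 note: 0% = DMSO and -100% = 5 µM competing unlabeled TCR2 RNA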
# EBV gp42 block: Epstein-Barr virus gp42 inhibitors, primary screen, biochemical, uHTS, fluorescence polarization. Glycoprotein 42 (Epstein-Barr virus (strain AG876)), Q1HVG2. Fluorescence polarization binding assay, mP read-out. inhibition, % (tested at 21.74 µM). hit rate 0.42% among 220,000. AID 1085, 2008; in the data active = inhibition above about 50%
# eLon inh: inhibitors of E. coli Lon protease, primary screen, biochemical, fluorescence polarization; P0A9M0; inhibition, % at 7.94 µM; AID 602123, 2011; hit rate 0.42% among 360,000; purified E. coli Lon protease; in the data active = inhibition above about 13%, passing the limit was not always enough;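 note: 0% = enzyme with probe and DMSO and 100% = no enzyme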
# GLD-1 RNA inh: GLD-1/TGE RNA complex disruptors, primary screen, biochemical, fluorescence polarization; inhibition, % at 5.96 µM; hit rate 0.44% among 320,000; Female germline-specific tumor suppressor gld-1 (Caenorhabditis elegans), Q17339; purified GLD-1 + fluorescein TGE RNA; AID 2280, 2010;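 active = percent inhibition above a per-plate cutoff, the plate mean of test compounds plus 3 SD, cut at about 30% in these data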;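 note: 0% = DMSO wells with GLD-1 and probe and 100% = wells lacking GLD-1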
# Target sequence (Q17339 whole entry, looked up): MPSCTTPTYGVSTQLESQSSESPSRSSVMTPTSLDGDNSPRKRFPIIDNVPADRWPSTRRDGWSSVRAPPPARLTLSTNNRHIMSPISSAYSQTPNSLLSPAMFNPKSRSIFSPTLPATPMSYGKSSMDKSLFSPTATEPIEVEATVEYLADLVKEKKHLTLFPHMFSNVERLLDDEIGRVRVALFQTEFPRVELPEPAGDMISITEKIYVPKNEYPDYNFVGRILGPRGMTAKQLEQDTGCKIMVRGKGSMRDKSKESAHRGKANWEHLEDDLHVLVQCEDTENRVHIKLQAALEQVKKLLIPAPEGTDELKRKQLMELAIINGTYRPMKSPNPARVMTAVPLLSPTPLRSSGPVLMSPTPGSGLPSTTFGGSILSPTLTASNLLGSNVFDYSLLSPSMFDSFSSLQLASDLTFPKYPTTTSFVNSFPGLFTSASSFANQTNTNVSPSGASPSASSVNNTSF
# BCLXL inh: inhibitors of human Bcl-xL, primary screen, biochemical, fluorescence polarization, HTS | hit rate 0.7% among 320,000 | GST-Bcl-xL / FITC-Bim BH3 peptide fluorescence polarization | Bcl-2-like protein 1 (Homo sapiens), Q07817 | inhibition, % at 10.9 µM | AID 2129, 2009;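 active = inhibition above the mean of all tested compounds plus 3 SD, cutoff set per campaign, cut at about 30% in these data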;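 note: 0% = DMSO wells and 100% = unlabeled Bim-BH3 peptide competitor; inhibitors lower millipolarization by displacing the labeled peptide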
# MCL1 BIM primary: inhibitors of MCL1 binding to BIM-BH3, primary screen, biochemical, fluorescence polarization. GST-MCL1 / FITC-Bim-BH3 fluorescence polarization. inhibition, % at 10.9 µM. Induced myeloid leukemia cell differentiation protein Mcl-1 (Homo sapiens), Q07820. hit rate 0.68% among 320,000;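 active = inhibition above the mean inhibition of all tested compounds plus 3 SD, set per campaign, cut at about 40% in these data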;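 note: 0% = DMSO wells and 100% = unlabeled Bim-BH3 peptide control; higher means more loss of mP so more displacement of Bim peptide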
# BCLXL inh confirm: Bcl-xL inhibitors blocking Bim BH3 binding, confirmation, counter-screen for MCL1 inhibitor project, biochemical, fluorescence polarization; shares compounds with MCL1 BIM primary; hit rate 54% among 1,700; inhibition, % at 10.9 µM; GST-Bcl-xL / FITC-Bim BH3 peptide FP binding;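 active = inhibition above a cutoff equal to the mean inhibition of all tested compounds plus 3 SD, cut at about 30% in these data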;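 note: 0% = DMSO wells and 100% = unlabeled Bim BH3 control peptide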
# MCL1 inh confirm: inhibitors of MCL1 binding to BIM-BH3, confirmation, biochemical, fluorescence polarization, triplicate | shares compounds with MCL1 BIM primary | inhibition, % at 10.9 µM | hit rate 61% among 1,700 | GST-MCL1 / FITC-Bim-BH3 fluorescence polarization;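 active = inhibition above the average of all tested compounds plus 3 SD, cut at about 40% in these data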;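 note: 0% = DMSO wells and 100% = unlabeled Bim-BH3 control peptide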
# Starred values were filed as active, the others as inactive; ? = inconclusive; · = no result shown; + = active, no number; ! = not confirmed by another sample.
SMILES,MEX-5 binding,EBV gp42 block,eLon inh,GLD-1 RNA inh,BCLXL inh,MCL1 BIM primary,BCLXL inh confirm,MCL1 inh confirm
CN(C)c1ccc(/C=C2\SC(=O)N(CC(O)Cn3c4ccccc4c4ccccc43)C2=O)cc1 (stereo not given),?,115*,-21,133*,133*,80*,-5,-28
COc1ccc(NS(=O)(=O)c2ccc(N3CCCC3)c(NC(=S)Nc3ccc(SC(F)F)cc3)c2)cc1,-1,-4,3,5,11,12,·,·
CSC1=C(C#N)C(c2ccccc2C)C(C#N)=C(N)N1 (stereo not given),0,3,-7,-1,6,0,·,·
O=c1[nH]cnc2sc3c(c12)CN(Cc1ccccc1)CC3,1,·,10,-9,73*,58*,22,17
COc1cccc(CN2C(=O)c3cccc(N)c3C2=O)c1,-21,59*,18,44*,50*,58*,33*,53*
O=C(Nc1nc(-c2ccco2)c(-c2ccco2)s1)c1cnccn1,-1,·,·,14,33*,102*,16,27
O=C(COc1ccc(S(=O)(=O)NC2CCCCC2)cc1Cl)Nc1ccc2c(c1)OCO2,0,-7,8,6,4,0,·,·
CCOC(=O)N1CCN(C(=O)CSc2ccc3nnc(-c4ccccn4)n3n2)CC1,-2,-14,1,7,5,4,·,·
C=CCSC1=N/C(=C\C=C\c2ccco2)C(=O)S1,0,-14,-8,0,13,47*,3,27
CCOc1ccc(/C=C/C(=O)Nc2ccc(OC)cc2[N+](=O)[O-])cc1,?,7,6,63*,57*,83*,60*,68*
COc1ccc(NS(=O)(=O)c2ccc3c(c2)[C@H]2C=CC[C@H]2[C@@H](c2ccc(C(=O)O)cc2)N3)cc1,-61*,·,12,9,27,54*,11,27
COc1ccc(OC)c(NCCN2C(=O)c3ccccc3C2=O)c1,·,·,-1,·,·,·,·,·
Cn1nc(-c2ccccc2)c2nc3ccccc3nc21,?,126*,-5,-13,56*,55*,102*,111*
COc1cccc(/C=C2\N=C(SC)SC2=O)c1OC,0,-19,9,2,-1,2,·,·
CCOC(=O)c1ccc2c(c1)C1C=CCC1C(C(=O)O)N2 (stereo not given),·,84*,·,23,64*,113*,54*,97*
CCc1ccc(/C=C2\Oc3c(ccc(O)c3CN3CCN(CCO)CC3)C2=O)cc1,-30*,-5,-33,8,51*,49*,·,·
CCN(C(=O)CSc1nnc(SC)s1)c1c(N)n(Cc2ccccc2)c(=O)[nH]c1=O,·,·,-9,59*,84*,93*,-5,-3
Cc1cccn2c(=O)c3cc(C(=O)NCc4ccc(F)cc4)c(=N)n(CC4CCCO4)c3nc12 (stereo not given),-8,·,2,3,7,3,·,·
O=c1[nH]c(Nc2ccccc2Cl)cc2ccccc12,-1,·,-82,2,7,4,·,·
Cc1nn(C)cc1C(C(=O)NC1CCCCC1)N(C(=O)Cn1nnc2ccccc21)c1ccc(F)cc1 (stereo not given),2,-13,0,10,4,4,·,·
COc1cc2cc(CN(Cc3nnnn3Cc3ccco3)C3CCCCC3)c(=O)[nH]c2cc1OC,-10,-1,4,30,47*,60*,24,20
O=C(O)c1ccccc1/C=N/NC(=O)c1cc(-c2ccco2)nc2ccccc12,-16,59*,-11,3,25,64*,42*,91*
CCCc1nc(SC2CCCC2)c2c(=O)n(C)c(=O)n(C)c2n1,-2,-18,5,3,1,+,4,5
CC1(C)c2ccccc2N(CC(N)=O)C12C=Cc1ccccc1O2 (stereo not given),-1,-2,8,-6,0,-2,·,·
O=C(Nc1ccc(Oc2ccccc2)cc1)c1ccc(Cn2c(=O)[nH]c3ccsc3c2=O)cc1,4,-8,-5,0,-3,-7,·,·
SMILES,MEX-5 binding,EBV gp42 block,eLon inh,GLD-1 RNA inh,BCLXL inh,MCL1 BIM primary,BCLXL inh confirm,MCL1 inh confirm
Cc1ccc([N+](=O)[O-])cc1-c1ccc(/C=C(\C#N)c2[nH]nc(N)c2C#N)o1,·,60*,-10,7,9,49*,54*,84*
O=C(Cc1cccs1)Nc1nnc(Cc2ccccc2)s1,2,28,-34,-10,4,54*,8,44*
CC(=O)Nc1ccc2cc3ccc(NC(C)=O)cc3nc2c1,-36*,105*,6,-3,60*,63*,156*,195*
CC(=O)Nc1ccc(NC(=O)C(C)OC(=O)/C(C#N)=C/c2ccc(N(C)C)cc2)cc1 (stereo not given),-26*,·,-112,136*,+,+,165*,191*
Cc1ccc2c(c1C)NC(C(=O)O)C1CC=CC21 (stereo not given),-1,87*!,-6,-1,48*,76*,47*,89*
O=Cc1c(N2CCN(c3ccccc3)CC2)nc2ccccn2c1=O,-3,1,-1,-2,8,-2,·,·
COCCCNC(=O)/C(C#N)=C/c1ccc(OCC(=O)O)c(OC)c1,-10,10,-3,7,16,57*,20,33
CCOc1ccc(-c2nc(N)ncc2Oc2ccc(OC)cc2)c(O)c1,-1,-5,-2,6,4,0,·,·
COc1ccc(C(NC(=O)/C=C/c2ccco2)c2ccc(OC)c(OC)c2)cc1 (stereo not given),0,0,-9,-7,5,7,·,·
O=c1[nH][nH]c(C(F)(F)F)c1C=Nc1ccccc1Cl,0,-13,-2,5,3,4,·,·
CC(=O)OCC1=C(C(=O)O)N2C(=O)C(NC(=O)CCn3nc(C(F)(F)F)c(Br)c3C3CC3)C2SC1 (stereo not given),-4,-6,-1,-1,9,65*,24,96*
O=C(N/N=C/c1ccco1)c1cc2ccccc2o1,-3,·,2,-8,-3,2,·,·
Cc1ccc2c(c1)-c1ccccc1S(=O)(=O)N2,-1,·,-2,8,5,4,·,·
CC(O)CC(=O)NOCc1ccccc1 (stereo not given),·,·,3,·,·,·,·,·
